These results are taken from PubChem BioAssay (EPA / NIEHS).

Activity calls are given as the source filed them. Rule for the calls: active = hit-call score of the fitted dose curve at least 0.9, where 1 is the maximum; inactive = score below 0.9.

Conditions in all cases: mRNA level, 48 h; actives raise or lower the signal
Read-out in one test: CYP4A11 (gene 1579)
Briefly: LTEA_HepaRG_CYP4A11: Life Technologies and Expression Analysis (LTEA) Assay for CYP4A11 using HepaRG (AID 2283486). Put shortly: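 Readout is CYP4A11 mRNA induction or suppression (qRT-PCR, ACTB/GAPDH/POLR2A normalization) in human HepaRG cells after 48 h chemical treatment, concentrations to 100 uM in 0.5% DMSO, fitted bidirectionally against vehicle.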

Read-out in test [1]: Cytochrome P450 3A4 (Homo sapiens) (UniProt P08684)
Briefly: LTEA_HepaRG_CYP3A4: Life Technologies and Expression Analysis (LTEA) Assay for CYP3A4 using HepaRG (AID 2283487). The gist of the method:
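Differentiated HepaRG cells in serum-free induction medium exposed in duplicate for 48 h to 8 half-log concentrations up to 100 uM in 0.5% DMSO. CYP3A4 mRNA measured by qRT-PCR normalized to ACTB, GAPDH and POLR2A; bidirectional fit versus DMSO.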

Read-out in test [2]: DNA damage-inducible transcript 3 (DDIT3), DDIT3 (gene 1649)
Briefly: LTEA_HepaRG_DDIT3: Life Technologies and Expression Analysis (LTEA) Assay for DNA damage-inducible transcript 3 (DDIT3) using HepaRG (AID 2283488). Put shortly: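 HepaRG plated 48 h, switched to serum-free induction medium, dosed 48 h (100 uM top, half-log, 8 pts, 0.5% DMSO, n=2); RNA isolated; DDIT3 by qRT-PCR; bidirectional curve fit vs DMSO.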

Read-out in test [3]: Pro-epidermal growth factor (Homo sapiens) (UniProt P01133)
Description: LTEA_HepaRG_EGF: Life Technologies and Expression Analysis (LTEA) Assay for Epidermal growth factor (EGF) using HepaRG (AID 2283489). Put shortly: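 EGF expression changes in human HepaRG cells are scored by bidirectional fitting relative to 0.5% DMSO controls. Chemicals are tested at eight half-log concentrations up to 100 uM for 48 h in serum-free induction medium.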

Read-out in test [4]: Early growth response protein 1 (EGR1) transcription factor, EGR1 (gene 1958)
Briefly: LTEA_HepaRG_EGR1: Life Technologies and Expression Analysis (LTEA) Assay for Early growth response protein 1 (EGR1) transcription factor using HepaRG (AID 2283490). The gist of the method: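 Read-out is EGR1 mRNA level by qRT-PCR, normalized to three housekeeping genes and analysed for gain or loss of signal against 0.5% DMSO. Source cells: human HepaRG, treated 48 h at up to 100 uM in half-log dilutions.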

Read-out in test [5]: Ezrin (EZR), EZR (gene 7430)
Description: LTEA_HepaRG_EZR: Life Technologies and Expression Analysis (LTEA) Assay for Ezrin (EZR) using HepaRG (AID 2283491). Put shortly: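 Differentiated human HepaRG cells, 48 h after plating, were exposed in serum-free induction medium for 48 hours to eight half-log concentrations up to 100 uM in 0.5% DMSO. EZR mRNA was measured by TaqMan qRT-PCR, normalized to ACTB, GAPDH and POLR2A, and fitted bidirectionally against DMSO.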

Read-out in test [6]: Cytochrome P450 3A7 (Homo sapiens) (UniProt P24462)
Briefly: LTEA_HepaRG_CYP3A7: Life Technologies and Expression Analysis (LTEA) Assay for CYP3A7 using HepaRG (AID 2283492). The gist of the method:
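Cells were thawed, plated, cultured 48 h, then treated for a further 48 h with chemicals (eight-point half-log series from 100 uM, 0.5% DMSO). RNA was isolated and CYP3A7 expression quantified by qRT-PCR normalised to ACTB, GAPDH and POLR2A.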

Read-out in a further test: CYP3A5 (gene 1577)
Description: LTEA_HepaRG_CYP3A5: Life Technologies and Expression Analysis (LTEA) Assay for CYP3A5 using HepaRG (AID 2283493). Put shortly:
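HepaRG plated 48 h, switched to serum-free induction medium, chemicals added 48 h (max 100 uM, half-log, 0.5% DMSO). RNA isolated; CYP3A5 by TaqMan qRT-PCR. Gain/loss vs DMSO.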

Read-out in test [7]: Fatty Acid-Binding Protein 1 (FABP1), FABP1 (gene 2168)
Description: LTEA_HepaRG_FABP1: Life Technologies and Expression Analysis (LTEA) Assay for Fatty Acid-Binding Protein 1 (FABP1) using HepaRG (AID 2283494). The gist of the method: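 HepaRG, 48 h post-plating switched to serum-free induction medium, then dosed 48 h (duplicate, 8 pts, ≤100 uM, 0.5% DMSO). RNA → Fluidigm TaqMan qRT-PCR, FABP1 normed to ACTB/GAPDH/POLR2A. Bidirectional curve fit vs DMSO.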

Read-out in test [8]: Cytochrome P450 4A22 (Homo sapiens) (UniProt Q5TCH4)
Briefly: LTEA_HepaRG_CYP4A22: Life Technologies and Expression Analysis (LTEA) Assay for Cytochrome P450 4A22 (CYP4A22) using HepaRG (AID 2283495). Put shortly:
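Cryopreserved HepaRG cells, plated and cultured 48 h, then switched to serum-free induction medium and treated 48 h (duplicates, up to 100 uM, half-log steps, 0.5% DMSO). Expression change of CYP4A22 was fitted bidirectionally against vehicle.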

Read-out in test [9]: Cytochrome P450 7A1 (Homo sapiens) (UniProt P22680)
Briefly: LTEA_HepaRG_CYP7A1: Life Technologies and Expression Analysis (LTEA) Assay for Cytochrome P450 7A1 (CYP7A1) using HepaRG (AID 2283496). Put shortly:
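HepaRG cells plated 48 h, then switched to serum-free induction medium and exposed in duplicate for 48 h to 8-point half-log series from 100 uM in 0.5% DMSO. CYP7A1 mRNA by qRT-PCR (TaqMan), normalized to ACTB/GAPDH/POLR2A; bidirectional fit versus DMSO.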

Read-out in test [10]: Glutathione S-Transferase (GSTA2), GSTA2 (gene 2939)
Briefly: LTEA_HepaRG_GSTA2: Life Technologies and Expression Analysis (LTEA) Assay for Glutathione S-Transferase (GSTA2) using HepaRG (AID 2283497). The gist of the method: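 HepaRG, 48 h dosing, 8-pt half-log CRC from 100 uM, 0.5% DMSO vehicle, n=2; RNA → Fluidigm TaqMan qRT-PCR; GSTA2 vs ACTB/GAPDH/POLR2A; gain/loss fit vs DMSO.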

Read-out in test [11]: growth arrest and DNA damage 45 (GADD45G), GADD45G (gene 10912)
Description: LTEA_HepaRG_GADD45G: Life Technologies and Expression Analysis (LTEA) Assay for growth arrest and DNA damage 45 (GADD45G) using HepaRG (AID 2283499). The gist of the method:
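Human hepatic HepaRG line treated 48 h with chemicals (eight concentrations, half-log steps from 100 uM); transcript induction or repression of GADD45G scored by qRT-PCR versus DMSO vehicle.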

Read-out in test [12]: Glutamate-cysteine ligase regulatory (GCLM), GCLM (gene 2730)
Description: LTEA_HepaRG_GCLM: Life Technologies and Expression Analysis (LTEA) Assay for Glutamate-cysteine ligase regulatory (GCLM) using HepaRG (AID 2283500). Put shortly:
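Cells were plated, cultured 48 h, switched to serum-free induction medium, then dosed in duplicate for 48 h at eight half-log concentrations up to 100 uM. RNA was then profiled by qRT-PCR; gain or loss versus DMSO was fitted.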

Read-out in test [13]: Heat shock 70 kDa protein 1 (HSPA1A), gene 3303
Description: LTEA_HepaRG_HSPA1A: Life Technologies and Expression Analysis (LTEA) Assay for Heat shock 70 kDa protein 1 (HSPA1A) using HepaRG (AID 2283502). The gist of the method:
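Readout is HSPA1A transcript level by microfluidic qRT-PCR, normalized to three housekeeping genes and analysed for gain or loss of signal relative to 0.5% DMSO. Human HepaRG cultures received test chemicals for 48 h at up to 100 uM.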

Read-out in test [14]: Hypoxia-inducible factor 1-alpha (Homo sapiens) (UniProt Q16665)
Briefly: LTEA_HepaRG_HIF1A: Life Technologies and Expression Analysis (LTEA) Assay for Hypoxia-inducible factor 1 (HIF1A) Trancription factor using HepaRG (AID 2283503). Put shortly: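 Differentiated HepaRG cells in serum-free induction medium exposed 48 h, in duplicate, to 8-point half-log series from 100 uM in 0.5% DMSO. HIF1A mRNA measured by TaqMan qRT-PCR, normalized to ACTB/GAPDH/POLR2A, fitted bidirectionally versus DMSO.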

Read-out in test [15]: 3-Hydroxy-3-Methylglutaryl-CoA Synthase 2 (HMGCS2), HMGCS2 (gene 3158)
Description: LTEA_HepaRG_HMGCS2: Life Technologies and Expression Analysis (LTEA) Assay for 3-Hydroxy-3-Methylglutaryl-CoA Synthase 2 (HMGCS2) using HepaRG (AID 2283504). Put shortly:
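Expression of HMGCS2 in human HepaRG liver cells is measured by qRT-PCR 48 h after dosing (highest 100 uM, half-log series, 0.5% DMSO). Values come from bidirectional concentration-response fitting with DMSO as baseline.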

Read-out in another test: HGF (gene 3082)
Description: LTEA_HepaRG_HGF: Life Technologies and Expression Analysis (LTEA) Assay for Hepatocyte Growth Facto (HGF) using HepaRG (AID 2283505). The gist of the method: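 Gain or loss of HGF mRNA in human HepaRG liver cells after 48 h chemical exposure; eight concentrations up to 100 uM with 0.5% DMSO vehicle, quantified by TaqMan qRT-PCR.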

Read-out in test [16]: Glutamate-cysteine ligase catalytic (GCLC), GCLC (gene 2729)
Briefly: LTEA_HepaRG_GCLC: Life Technologies and Expression Analysis (LTEA) Assay for Glutamate-cysteine ligase catalytic (GCLC) using HepaRG (AID 2283498). The gist of the method: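 Read-out is GCLC transcript level by Fluidigm-based TaqMan qRT-PCR, normalized to three housekeeping genes and fitted in both directions relative to 0.5% DMSO. Human HepaRG cells received chemicals for 48 h, up to 100 uM.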

Read-out in test [17]: Glutathione S-transferase M3 (GSTM3), GSTM3 (gene 2947)
Description: LTEA_HepaRG_GSTM3: Life Technologies and Expression Analysis (LTEA) Assay for Glutathione S-transferase M3 (GSTM3) using HepaRG (AID 2283501). Put shortly:
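Changes in GSTM3 expression, an oxidative-stress marker, were scored by bidirectional curve fitting against 0.5% DMSO vehicle. Human HepaRG cultures received chemicals for 48 h in duplicate, highest concentration 100 uM with half-log dilutions.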

Chain of Cytochrome P450 3A7 (Homo sapiens) (P24462 whole entry, looked up): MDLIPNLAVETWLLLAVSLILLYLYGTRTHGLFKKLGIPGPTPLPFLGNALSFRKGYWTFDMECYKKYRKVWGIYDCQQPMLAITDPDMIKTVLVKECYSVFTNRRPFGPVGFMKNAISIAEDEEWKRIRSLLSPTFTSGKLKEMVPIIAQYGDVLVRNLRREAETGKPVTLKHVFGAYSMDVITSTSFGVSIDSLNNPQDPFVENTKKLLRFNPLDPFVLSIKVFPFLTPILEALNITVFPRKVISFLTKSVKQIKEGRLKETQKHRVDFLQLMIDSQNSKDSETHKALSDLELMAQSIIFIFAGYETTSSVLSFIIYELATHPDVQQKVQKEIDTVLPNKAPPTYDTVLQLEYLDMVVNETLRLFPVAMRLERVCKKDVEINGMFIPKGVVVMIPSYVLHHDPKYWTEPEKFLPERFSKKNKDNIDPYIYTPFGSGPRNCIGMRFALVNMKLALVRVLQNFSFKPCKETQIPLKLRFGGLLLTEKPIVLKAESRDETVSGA
Chain of Cytochrome P450 3A4 (Homo sapiens) (P08684 whole entry, looked up): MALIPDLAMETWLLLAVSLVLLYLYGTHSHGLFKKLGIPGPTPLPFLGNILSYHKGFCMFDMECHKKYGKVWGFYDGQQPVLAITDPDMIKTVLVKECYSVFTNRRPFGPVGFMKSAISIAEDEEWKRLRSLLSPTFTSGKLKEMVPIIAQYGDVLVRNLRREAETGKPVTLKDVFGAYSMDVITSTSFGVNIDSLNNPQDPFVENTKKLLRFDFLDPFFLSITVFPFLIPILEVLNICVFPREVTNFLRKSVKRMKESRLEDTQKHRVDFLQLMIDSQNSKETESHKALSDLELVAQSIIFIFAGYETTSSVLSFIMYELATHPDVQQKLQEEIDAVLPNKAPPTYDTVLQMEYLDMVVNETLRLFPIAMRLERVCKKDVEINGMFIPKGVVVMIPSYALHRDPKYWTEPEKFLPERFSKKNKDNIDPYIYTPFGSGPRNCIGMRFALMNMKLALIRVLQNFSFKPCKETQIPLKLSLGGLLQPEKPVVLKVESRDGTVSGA
Chain of Hypoxia-inducible factor 1-alpha (Homo sapiens) (Q16665 whole entry, looked up): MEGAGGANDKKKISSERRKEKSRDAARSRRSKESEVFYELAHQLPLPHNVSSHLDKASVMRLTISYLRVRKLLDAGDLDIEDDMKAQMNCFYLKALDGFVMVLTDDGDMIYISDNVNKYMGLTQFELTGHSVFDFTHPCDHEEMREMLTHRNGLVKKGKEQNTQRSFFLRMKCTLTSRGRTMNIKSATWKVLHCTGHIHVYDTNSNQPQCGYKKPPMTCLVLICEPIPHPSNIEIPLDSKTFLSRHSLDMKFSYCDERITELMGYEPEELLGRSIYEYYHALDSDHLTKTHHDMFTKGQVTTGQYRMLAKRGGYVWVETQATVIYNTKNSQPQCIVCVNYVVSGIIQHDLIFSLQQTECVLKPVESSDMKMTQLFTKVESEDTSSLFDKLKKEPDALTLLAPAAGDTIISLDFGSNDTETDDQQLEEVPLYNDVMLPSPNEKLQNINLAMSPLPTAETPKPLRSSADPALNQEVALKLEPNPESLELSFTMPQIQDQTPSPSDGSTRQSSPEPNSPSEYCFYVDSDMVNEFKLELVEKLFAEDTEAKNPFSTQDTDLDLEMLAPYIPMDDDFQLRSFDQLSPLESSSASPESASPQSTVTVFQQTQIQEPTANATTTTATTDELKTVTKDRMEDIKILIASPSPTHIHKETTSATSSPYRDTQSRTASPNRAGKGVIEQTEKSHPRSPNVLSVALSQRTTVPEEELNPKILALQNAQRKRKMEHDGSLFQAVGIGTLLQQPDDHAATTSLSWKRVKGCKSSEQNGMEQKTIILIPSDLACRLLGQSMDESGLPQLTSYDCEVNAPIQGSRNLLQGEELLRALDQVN

With `Cc1cc2c3c(c1)C(c1ccccc1)=N[C@@H](NC(=O)c1ccncc1)C(=O)N3CC2`, the concentration at half-maximal activity (AC50) (in general, the midpoint of the concentration-response curve, whichever way the signal moves) in the test with CYP4A11 (gene 1579) was 40.4 µM (active); in [1], 3.86 µM (active); in test [2], 75.6 µM (active); in test [5], 50 µM (active); in [6], 12.2 µM (active); in test [7] it was 50 µM (active). The half-maximal activity concentration (AC50) is 36 µM (active) in [8], 50 µM (active) in test [9], 50 µM (active) in test [13] and 71.2 µM (active) in test [15]. In addition, the call (in [3]; in test [4]; in the test with CYP3A5 (gene 1577); in test [10]; in [11]; in test [12]) was inactive. In addition, the compound was classed as inactive (in test [14]; in the test with HGF (gene 3082)).

With `Cc1cccc(C)c1N`, the compound was classed as inactive (with CYP4A11 (gene 1579); in test [1]; in test [2]; in test [3]; in [4]; in test [6]). Also, the compound was called inactive (in the test with CYP3A5 (gene 1577); in test [7]; in [8]; in test [9]; in test [10]; in [16]). In addition, the compound was called inactive (in test [12]; in [17]; in [13]; in test [14]; in test [15]; with HGF (gene 3082)). Besides, in test [5], the half-maximal activity concentration (AC50) was 0.364 µM (active).

On to `O=C(N[C@H]1CN2CCC1CC2)c1cc2ccoc2cn1`, for which the compound was classed as inactive (with CYP4A11 (gene 1579); in test [1]; in test [2]; in test [3]; in [4]; in test [5]). The call (in test [6]; in the test with CYP3A5 (gene 1577); in test [7]; in test [8]; in test [9]; in test [10]) was inactive. Further, the compound was called inactive (in test [16]; in test [12]; in test [13]; in [14]; in [15]; with HGF (gene 3082)).
